The nature of assay [1]: TOX21_p53_BLA_p3_viability: Viability Assessment in the Tox21 HCT-116 p53 Agonism Beta-lactamase Assay, Phase 3 (AID 2283593).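 Note: cells exposed to compound for 16 h before reading.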 The method in brief: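 HCT-116 cells (4000/well) rested 5 h at 37C, then got DMSO compounds by pin tool (217-fold dilution) for 16 h at 37C, 5% CO2. After the bla read, CellTiter-Glo was added and luminescence read at 30 min, room temperature.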
Assay [2] concerns the target Cellular tumor antigen p53 (Homo sapiens) (UniProt P04637). Put plainly: TOX21_p53_BLA_p3_ratio: Tox21 HCT-116 p53 Agonism Beta-lactamase Assay, Ratio, Phase 3 (AID 2283596). Summed up:
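Cells were seeded at 4000/well, rested 5 h at 37C, then dosed with DMSO compound solutions (217-fold dilution) for 16 h. CCF4-AM substrate was loaded for 2 h at room temperature, and the 460/530 nm emission ratio was fitted for gain of signal versus DMSO.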

Assay [3] in a line: TOX21_p53_BLA_p4_viability: Viability Assessment in the Tox21 HCT-116 p53 Agonism Beta-lactamase Assay, Phase 4 (AID 2283597).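 Note: hits lower the luminescence signal meaning cytotoxicity.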 The method in brief:
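Cytotoxicity as reduced cellular ATP (CellTiter-Glo luminescence, 30 min room temperature), measured in the same wells following the CCF4 FRET p53 reading. Human HCT-116 cells received compounds in DMSO (217-fold dilution) for 16 h.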

Assay [4] addresses Cellular tumor antigen p53 (Homo sapiens) (UniProt P04637). Put plainly: TOX21_p53_BLA_p5_ratio: Tox21 HCT-116 p53 Agonism Beta-lactamase Assay, Ratio, Phase 5 (AID 2283599). The method in brief: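 HCT-116 cells carrying a p53-inducible beta-lactamase reporter were seeded at 4000 cells/well and dosed after 5 h with compound in DMSO (217-fold dilution). After 16 h at 37C, CCF4-AM substrate was added for 2 h, and the 460/530 nm emission ratio was scored as gain-of-signal versus DMSO.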

Assay [5] is described as follows: TOX21_p53_BLA_p5_viability: Viability Assessment in the Tox21 HCT-116 p53 Agonism Beta-lactamase Assay, Phase 5 (AID 2283600). The method in brief: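 Viability came from CellTiter-Glo ATP luminescence, read after 30 min at room temperature. Before this, HCT-116 p53-bla cells (4000/well) had 16 hours of compound exposure at 37C, with DMSO stocks diluted 217-fold on transfer.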

In assay [6] the target is Cellular tumor antigen p53 (Homo sapiens) (UniProt P04637). Put plainly: TOX21_p53_BLA_p4_ratio: Tox21 HCT-116 p53 Agonism Beta-lactamase Assay, Ratio, Phase 4 (AID 2283601). Summed up: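 HCT116 cells carrying an inducible beta-lactamase reporter were plated at 4000 cells/well, rested 5 h, then exposed to compounds in DMSO (217-fold dilution) for 16 h at 37C. CCF4-AM substrate was loaded 2 h at room temperature; 460/530 nm emission ratio scored gain-of-signal versus DMSO.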
Sequence of Cellular tumor antigen p53 (Homo sapiens) (P04637 whole entry, looked up): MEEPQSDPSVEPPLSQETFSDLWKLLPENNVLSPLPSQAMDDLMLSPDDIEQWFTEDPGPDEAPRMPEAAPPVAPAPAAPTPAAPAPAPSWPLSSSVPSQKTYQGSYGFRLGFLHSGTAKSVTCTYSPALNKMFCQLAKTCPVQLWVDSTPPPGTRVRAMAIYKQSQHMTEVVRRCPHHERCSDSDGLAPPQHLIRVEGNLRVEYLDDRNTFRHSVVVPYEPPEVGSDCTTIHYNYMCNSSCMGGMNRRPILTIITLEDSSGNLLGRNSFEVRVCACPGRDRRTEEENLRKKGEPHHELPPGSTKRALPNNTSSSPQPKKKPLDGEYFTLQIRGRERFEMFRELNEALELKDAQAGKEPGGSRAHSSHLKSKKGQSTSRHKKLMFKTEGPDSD

Assay [7] shares this target. Put plainly: TOX21_p53_BLA_p2_ratio: Tox21 HCT-116 p53 Agonism Beta-lactamase Assay, Ratio, Phase 2 (AID 2283592). Summed up:
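Read-out is the blue/green (460/530 nm, 405 nm excitation) ratio after 2 h CCF4-AM loading, fitted as gain versus DMSO. Compounds, pinned at 217-fold dilution from DMSO stocks, stayed 16 h on HCT-116 beta-lactamase reporter cells seeded 5 h earlier.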

Molecules are shown by their SMILES. Results filed as inconclusive are left out. The source holds several records for some structures; these can differ, active in one and inactive in another. The source made the active and inactive calls. Rule for the calls: active = hit-call score of the fitted dose curve at least 0.9, where 1 is the maximum; inconclusive = response in the unintended direction; inactive = score below 0.9.

Consider `COC(=O)OC`, for which the result in assay [1], in assay [2], in assay [3], in assay [4], in assay [5] and in assay [6] was inactive.

For `CNCCO`, the outcome in assay [7], in assay [3] and in assay [5] was inactive.

With `COc1ccc(OC)c(OC)c1`, the outcome in assay [1], in assay [2], in assay [4], in assay [5] and in assay [6] was inactive.

For the compound `C=CCOC(=O)CCC1CCCCC1`, the compound was called inactive in assay [1], in assay [2], in assay [4] and in assay [6].

Regarding `Cc1ccc(Nc2ccc(O)c3c2C(=O)c2ccccc2C3=O)cc1`, the call in assay [1], in assay [2], in assay [3] and in assay [4] was inactive.

For the compound `CCCCCCCCC`, the outcome in assay [7], in assay [3], in assay [5] and in assay [6] was inactive.

Regarding `O=S(=O)(O)c1ccc(O)c2ncccc12`, the result in assay [1], in assay [2], in assay [4], in assay [5] and in assay [6] was inactive.

Take `CC(=O)Nc1ccccc1O`: the result in assay [7], in assay [3] and in assay [6] was inactive.

For the compound `Cc1ccc2ccccc2n1`, the result in assay [1], in assay [2], in assay [4], in assay [5] and in assay [6] was inactive.

For the compound `Sc1nc(S)nc(S)n1`, the outcome in assay [1], in assay [2], in assay [4] and in assay [6] was inactive.

On to `CNC[C@H](O)c1cccc(O)c1`, for which the outcome in assay [1], in assay [2], in assay [3], in assay [4], in assay [5] and in assay [6] was inactive.

On to `CC(C)=CCO`, for which the call in assay [1], in assay [2], in assay [3] and in assay [4] was inactive.

On to `CNC(=O)Oc1ccc2c(c1)[C@]1(C)CCN(C)[C@@H]1N2C`, for which the outcome in assay [1], in assay [2], in assay [3], in assay [4], in assay [5] and in assay [6] was inactive.

`Cc1ccccc1C=O`: the outcome in assay [1], in assay [2], in assay [4], in assay [5] and in assay [6] was inactive.

As for `CC(C)OP(=O)(CP(=O)(OC(C)C)OC(C)C)OC(C)C`, the call in assay [1], in assay [2], in assay [4] and in assay [6] was inactive.

For `CCN(CC)c1ccc2c(-c3ccccc3C(=O)O)c3ccc(=[N+](CC)CC)cc-3oc2c1`, the result in assay [1], in assay [2], in assay [3], in assay [4], in assay [5] and in assay [6] was inactive.

For the compound `C=C(C)C(=O)O`, the compound was called inactive in assay [1], in assay [2], in assay [3], in assay [4], in assay [5] and in assay [6].

For the compound `CC(C)(C)NC(N)=O`, the result in assay [7], in assay [4], in assay [5] and in assay [6] was inactive.

`NCCCCCCN`: the outcome in assay [1], in assay [2], in assay [4], in assay [5] and in assay [6] was inactive.

Turning to `O=C1CCCCCCCCCCCCCCO1`, the result in assay [7], in assay [4], in assay [5] and in assay [6] was inactive.

`CC1(C)[C@H]2CC[C@]1(C)[C@H](O)C2`: the result in assay [1], in assay [2], in assay [3], in assay [4] and in assay [5] was inactive.

Regarding `COc1ccc(O)cc1`, the outcome in assay [1], in assay [3], in assay [4], in assay [5] and in assay [6] was inactive.

As for `Nc1ccc(S(N)(=O)=O)cc1`, the outcome in assay [1], in assay [3], in assay [4], in assay [5] and in assay [6] was inactive.

Regarding `NC(=O)Nc1ccc(Cl)cc1`, the result in assay [2] and in assay [6] was inactive.

For the compound `COc1ccc(Cl)cc1C`, the outcome in assay [2] and in assay [4] was inactive.

Regarding `CCCCCCCCCCCCCCCCCC(=O)OCC(CC)CCCC` (stereo not given), the compound was called inactive in assay [1], in assay [3], in assay [4] and in assay [6].

As for `O=C(O)CN(CCN(CC(=O)O)CC(=O)O)CCN(CC(=O)O)CC(=O)O`, the outcome in assay [2], in assay [3], in assay [4], in assay [5] and in assay [6] was inactive.

Consider `CSc1nc(NC2CC2)nc(NC(C)(C)C)n1`, for which the compound was classed as inactive in assay [1], in assay [3] and in assay [4].

Regarding `O=[N+]([O-])c1ccc(Nc2ccc(Nc3ccccc3)c(S(=O)(=O)O)c2)c([N+](=O)[O-])c1`, the call in assay [3] and in assay [5] was inactive.

Take `O=C(O)c1cn(C2CC2)c2cc(N3CCNCC3)c(F)cc2c1=O`: the result in assay [3] and in assay [5] was inactive.

As to `O=S(=O)(O)c1cccc2c(S(=O)(=O)O)cccc12`, the outcome in assay [2], in assay [3] and in assay [6] was inactive.

As to `CC1(C)C(=O)N(Br)C(=O)N1Cl`, the outcome in assay [1], in assay [3] and in assay [4] was inactive.

Regarding `COC(C)CCO` (stereo not given), the outcome in assay [1] and in assay [5] was inactive.

For `CC(C)=CCC[C@](C)(O)[C@@H]1CC=C(C)CC1`, the result in assay [2], in assay [4], in assay [5] and in assay [6] was inactive.

Turning to `CCCCCCCCC=O`, the result in assay [2] and in assay [5] was inactive.

Regarding `CC(C#N)(CCC(=O)O)N=NC(C)(C#N)CCC(=O)O` (stereo not given), the outcome in assay [1], in assay [4], in assay [5] and in assay [6] was inactive.

Regarding `O=C(O)c1cccc([N+](=O)[O-])c1`, the call in assay [1], in assay [3], in assay [4], in assay [5] and in assay [6] was inactive.

Take `NNc1nc(-c2ccc(N)cc2)cs1`: the result in assay [2], in assay [3], in assay [4], in assay [5] and in assay [6] was inactive.

One may read the AC50 as the concentration at which the activity in the assay is half-maximal. Turning to `C=CC(=O)OCCn1c(=O)n(CCOC(=O)C=C)c(=O)n(CCOC(=O)C=C)c1=O`, the result in assay [1], in assay [4], in assay [5] and in assay [6] was inactive. Further, the AC50 in assay [3] was 15.4 µM (active).

As to `CCCCCCCCCCC(CO)CCCCCCCC` (stereo not given), the call in assay [1], in assay [3], in assay [5] and in assay [6] was inactive.

Turning to `CC(CN1c2ccccc2Sc2ccccc21)N(C)C` (stereo not given), the result in assay [2], in assay [4] and in assay [6] was inactive. Besides, the AC50 is 43.5 µM (active) in assay [4] and 39.8 µM (active) in assay [5].

Turning to `CCCCNC(=O)NS(=O)(=O)c1ccc(N)cc1`, the result in assay [2], in assay [4], in assay [5] and in assay [6] was inactive.

`C=C[C@@H](C)CCC=C(C)C`: the result in assay [4], in assay [5] and in assay [6] was inactive.

Consider `C=CC(=O)NCOCC(C)C`, for which the compound was classed as inactive in assay [1], in assay [3], in assay [5] and in assay [6].

Turning to `C=CCOc1nc(OCC=C)nc(OCC=C)n1`, the call in assay [5] and in assay [6] was inactive.

With `Fc1c(F)c(F)c(Br)c(F)c1F`, the result in assay [2], in assay [3] and in assay [6] was inactive.

On to `CCCCC(CC)COCCC#N` (stereo not given), for which the result in assay [4] and in assay [5] was inactive.

On to `OCC(CO)(CO)COCC(CO)(CO)CO`, for which the compound was classed as inactive in assay [1], in assay [3], in assay [4], in assay [5] and in assay [6].

For `O=C(O)CCSCCC(=O)O`, the outcome in assay [2], in assay [4], in assay [5] and in assay [6] was inactive.

Take `CCO[Si](CCCS)(OCC)OCC`: the result in assay [1] and in assay [4] was inactive.

Consider `CC(C)CCCCCCCOC(=O)c1ccc(C(=O)OCCCCCCCC(C)C)c(C(=O)OCCCCCCCC(C)C)c1`, for which the result in assay [2], in assay [4] and in assay [6] was inactive.

In the case of `CC1=CCC(O)(C(C)C)CC1` (stereo not given), the result in assay [2], in assay [3], in assay [4] and in assay [6] was inactive.

For the compound `c1cc(C(c2ccc(OCC3CO3)cc2)c2ccc(OCC3CO3)cc2)ccc1OCC1CO1` (stereo not given), the result in assay [1], in assay [3] and in assay [5] was inactive.

Turning to `C[C@H]1C[C@@H]2[C@H]([C@@H](O)C[C@@]3(C)[C@H]2CC[C@]3(O)C(=O)CO)[C@@]2(C)C=CC(=O)C=C12`, the compound was called inactive in assay [1], in assay [2] and in assay [6].

In the case of `C=C[Si](OCC)(OCC)OCC`, the result in assay [1] and in assay [6] was inactive.

Turning to `CCCCCC=CCC(=O)OC`, the result in assay [1] and in assay [5] was inactive.

As for `C=CC(=O)OCC(O)COc1ccccc1` (stereo not given), the results for the AC50 in assay [1], in assay [3] and in assay [6] were 75.6 µM (active), 48.2 µM (active) and 37.6 µM (active), respectively. Moreover, the result in assay [4] and in assay [5] was inactive.

For `CC(=O)[O][Al][O]C(C)=O`, the call in assay [3] and in assay [5] was inactive.

Turning to `CC(C=O)Cc1ccc(C(C)C)cc1` (stereo not given), the outcome in assay [4] and in assay [5] was inactive.

As to `CC(C)Oc1ccccc1O`, the result in assay [2], in assay [3], in assay [4], in assay [5] and in assay [6] was inactive.

The record behind these values is PubChem BioAssay (EPA / NIEHS).
